Source: PubChem
A selection: hits, their analogues and other compounds. The true share with any hit is near 1.6%.
KCNQ2 enhance = potentiators of rat KCNQ2 potassium channel | Potassium voltage-gated channel subfamily KQT member 2 (Rattus norvegicus), O88943 | CHO-K1 KCNQ2, FluxOR thallium flux fluorescence; stronger effect = higher value | B-score at 10 µM | 310,000 tested, 0.54% active;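 active = fluorescence ratio B-score at least 3 SD of library B-scores, with initial fluorescence B-score within 3 of them, cut at about 5.3 in these data; same plate scores as AID 2156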;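 also: B-score of peak minus minimum over baseline fluorescence ratio after K+ and Tl+ stimulus; positive B-score means potentiation of KCNQ2 with more thallium influx and brighter signal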
KCNQ2 inh = rat KCNQ2 potassium channel inhibitors, primary screen, cell-based, CHO-K1, FluxOR thallium flux, B-score. 20 min; stronger effect = lower value. Potassium voltage-gated channel subfamily KQT member 2 (Rattus norvegicus), O88943. 310,000 tested, 1.1% active. B-score at 10 µM;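 active = fluorescence ratio B-score at most minus 3 library SDs, with starting brightness B-score within 2 library SDs, cut at about -5.5 in these data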
Kir21 confirm = mouse Kir2.1 channel blockers, retest, confirmation, cell-based, FluxOR thallium flux, duplicate | shares compounds with KCNQ2 enhance | Kir2.1-expressing cells, FluxOR thallium flux fluorescence; stronger effect = lower value | Tl flux remaining, % of negative control (stronger effect = lower value), % at 10 µM | 2,300 tested, 41% active | AID 2032, 2009;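 active = Primary-screen hit whose thallium flux fell at least 3 control SD below untreated wells in both duplicates, with normal baseline fluorescence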;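 also: 0% = blank wells without stimulus and 100% = stimulated no-compound controls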
HEK293 ctr = alters thallium flux in parental HEK293 cells, Kir2.1 counter-screen; shares compounds with KCNQ2 enhance; FluxOR thallium flux fluorescence; 0% = unstimulated blank wells; FluxOR signal as % of negative control (100 = no effect), % at 10 µM; 2,300 tested, 19% active;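 active = dye signal at least 3 control SD above or below untreated wells in both duplicates, raw fluorescence within 3, either direction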;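 also: percent is based on the flux ratio of peak minus minimum fluorescence over baseline F0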
CHO-K1 Tl ctr = nonspecific thallium flux increase in parental CHO-K1, confirmation, counter-screen for KCNQ2 potentiator project, cell-based, FluxOR thallium flux, duplicate | parental CHO-K1 cells, FluxOR thallium flux fluorescence; zero = vehicle mean+3SD, 100% = vehicle-minus-blank window | 1,200 tested, 43% active | activity increase over 3SD of controls, % at 10 µM | AID 2282, 2010 | shares compounds with KCNQ2 enhance;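 active = signal rise of at least 3 SD above the untreated control mean, in both duplicate wells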;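 also: counter screen of KCNQ2 potentiator hits so any rise reflects channel-independent effects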
KCNQ1 pot spec = human KCNQ1 channel potentiation off-target, confirmation, selectivity assay for KCNQ2 potentiator project, cell-based, CHO, FluxOR thallium flux; CHO KCNQ1 stable, FluxOR thallium flux fluorescence; beyond 3SD, as % of vehicle-control signal; 1,200 tested, 28% active; shares compounds with KCNQ2 enhance; activation over 3SD threshold, % at 10 µM; AID 2283, 2010;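 active = fluorescence ratio rise of at least 3 SD of vehicle wells above their mean, in both replicate wells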;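 also: 0% = vehicle mean plus 3 SD and 100% = vehicle minus unstimulated blank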
Target sequence (P51787 whole entry, looked up): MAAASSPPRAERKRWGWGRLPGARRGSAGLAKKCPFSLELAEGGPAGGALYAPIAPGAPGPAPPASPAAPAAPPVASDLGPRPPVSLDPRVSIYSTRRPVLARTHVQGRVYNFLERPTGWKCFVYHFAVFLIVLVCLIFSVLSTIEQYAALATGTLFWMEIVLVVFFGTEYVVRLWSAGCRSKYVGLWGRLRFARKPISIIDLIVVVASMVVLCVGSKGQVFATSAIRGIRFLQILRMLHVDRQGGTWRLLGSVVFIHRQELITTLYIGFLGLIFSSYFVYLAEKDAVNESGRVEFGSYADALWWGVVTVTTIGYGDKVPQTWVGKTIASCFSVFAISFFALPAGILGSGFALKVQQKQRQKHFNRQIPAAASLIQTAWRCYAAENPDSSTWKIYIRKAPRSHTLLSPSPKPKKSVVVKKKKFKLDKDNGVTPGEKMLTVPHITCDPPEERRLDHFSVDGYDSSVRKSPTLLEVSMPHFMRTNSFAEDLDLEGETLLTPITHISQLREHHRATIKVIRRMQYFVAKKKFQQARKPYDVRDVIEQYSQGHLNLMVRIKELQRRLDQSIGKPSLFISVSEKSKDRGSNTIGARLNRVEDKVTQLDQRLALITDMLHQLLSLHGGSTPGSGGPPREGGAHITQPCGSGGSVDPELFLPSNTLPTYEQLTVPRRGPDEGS
KCNQ2 pot confirm = rat KCNQ2 channel potentiators, confirmation, cell-based, CHO, FluxOR thallium flux, duplicate; 1,200 tested, 68% active; shares compounds with KCNQ2 enhance; CHO-KCNQ2 cells, FluxOR thallium flux fluorescence; potentiation, less the hit threshold, % at 10 µM;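 active = fluorescence ratio rising 3 SD or more over the vehicle control mean in both replicates, plus primary screen hit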;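 also: peak minus minimum thallium fluorescence divided by baseline after K/Tl stimulus; 0% = vehicle mean plus 3 SD and 100% = vehicle minus unstimulated blank difference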
Kir21 spec = mouse Kir2.1 channel activation off-target, confirmation, selectivity assay for KCNQ2 potentiator project, cell-based, HEK293, FluxOR thallium flux. 1,200 tested, 2% active. shares compounds with KCNQ2 enhance. AID 2345, 2010. HEK293 Kir2.1, FluxOR thallium flux fluorescence. activity over 3SD threshold, % at 10 µM;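 active = fluorescence ratio rise of at least 3 SD above the vehicle-control mean, seen in both replicates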;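 also: 0% = vehicle mean plus 3 SD and 100% = vehicle minus no-stimulus blank window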
KCNQ2 W236L MoA = potentiators of retigabine-insensitive KCNQ2 W236L, mechanism study for KCNQ2 potentiator project, cell-based, rat KCNQ2 W236L, CHO, automated patch clamp. shares compounds with KCNQ2 enhance. AID 2558, 2010. automated patch clamp current. 940 tested, 10% active. current increase over 3SD of negative controls (%), stronger effect = higher value, % at 25 µM;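 active = current increase at least 3 SD of the untreated controls above them in both duplicate recordings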
Starred values were filed as active, the others as inactive; i = inactive; . = not tested or not shown.

SMILES	KCNQ2 enhance	KCNQ2 inh	Kir21 confirm	HEK293 ctr	others
Cc1c(N=NC2=C(O)CC(C)(C)CC2=O)cc2c(c1[N+](=O)[O-])C(C)(C)CC2(C)C	6.68*	i	i	i	CHO-K1 Tl ctr=41.5*;KCNQ1 pot spec=-10.7;KCNQ2 pot confirm=-0.5;Kir21 spec=-31.4;KCNQ2 W236L MoA=i
N#Cc1nc(Cc2cccc3ccccc23)oc1NCCCN1CCOCC1	.	i	52.0%*	i
Clc1cccc(CSc2nccn2-c2ccccc2)c1	.	i	63.5%*	i
C/C=C/c1ccc(OCC(O)CN(C)Cc2ccc(SC)cc2)c(OC)c1 (stereo not given)	.	i	i	i
CCCN(CCC)c1nc(-c2ccccn2)nc2ccccc12	.	i	.	.
O=C(c1ccc(Cl)cc1)C1CCN(Cc2ccccc2)CC1	.	i	20.5%*	i
CN(CC(=O)Nc1cccc(F)c1)C(=O)/C=C/c1cn(Cc2ccccc2)nc1-c1cccnc1	0.64	i	.	.
C=CCc1ccc(OCCCNCc2ccccc2)c(OC)c1	3.34	i	41.5%*	i
OC(CNCc1ccc(F)cc1)(c1ccccc1)c1ccc(F)cc1 (stereo not given)	.	i	i	i
Cc1ccc(SCC(=O)NNC(=O)c2ccccc2)c(C)c1	1.74	i	.	.
C/C(=N\O)c1ncc(C(F)(F)F)cc1Cl	1.04	i	.	.
C#C[C@]1(O)CC[C@H]2[C@@H]3CCC4=Cc5oncc5C[C@]4(C)[C@H]3CC[C@@]21C	0.29	i	.	.
COc1cccc(CC(=O)Nc2cc(C(F)(F)F)ccc2N2CCCC2)c1	5.37*	i	i	i	CHO-K1 Tl ctr=-14.7;KCNQ1 pot spec=-21.9;KCNQ2 pot confirm=-0.8;Kir21 spec=-32.5;KCNQ2 W236L MoA=i
COc1ccc(Cl)cc1NC(=S)NCCc1ccc(S(N)(=O)=O)cc1	.	i	.	.
O=C(CCC1CCCCC1)NCc1cccs1	7.39*	i	i	i	CHO-K1 Tl ctr=54.1*;KCNQ1 pot spec=-11.7;KCNQ2 pot confirm=14.8*;Kir21 spec=-22.0;KCNQ2 W236L MoA=i
C[C@]12CCC[C@H](O1)c1c(cc3c(c1O)C(=O)c1c(O)cc(O)cc1C3=O)O2	.	i	.	.
CCC(C)(C)n1nnnc1C(C(C)C)N(Cc1cccnc1)Cc1ccco1 (stereo not given)	.	i	.	.
CC1(c2cccc(Br)c2)NC(=O)N(CC(=O)Nc2cccnc2Cl)C1=O (stereo not given)	2.1	i	.	.
Cc1ccc(C(=O)N2CCN(c3ccccc3)CC2)cc1S(=O)(=O)N1CCCC1	1.72	i	i	i
COc1ccc(C(=O)NNC(=O)OC(C)(C)C)cc1	.	i	.	.
CCc1ccc(CN(C)C(=O)c2cc(=O)c3ccccc3o2)cc1	.	i	.	.
CCc1cc2c(CN3CCN(Cc4ccccc4)CC3)cc(=O)oc2cc1O	0.07	i	74.0%*	i
COc1ccccc1N1CC(C(=O)OCC(=O)Nc2c(C)cccc2C)CC1=O (stereo not given)	.	i	.	.
CCOCCCNC(=O)c1cc2c(-c3ccc(Cl)cc3)nn(C)c2s1	0.84	i	.	.
